According to PubChem BioAssay (Tox21):
“And” between values parts separate entries of the source, which are not always exact repeats. Equal entries are not always repeated. Values without a mark were called inactive. Inconclusive results are not listed. The source made the active and inactive calls. Calls follow the shape of the dose curve; as a rule, active = well fitted curve in the direction sought with a large enough effect in the repeat runs; inconclusive = weak or mixed curves; inactive = no such curve, though single readings can be large; an effect the other way counts as inactive or inconclusive.

How the values were obtained:
[1] = Caspase-3/7 induction in HepG2 cells by small molecules, qHTS assay (AID 1346978); also: nearly all actives have a fitted effect of over 15% in size; also: potency is read from the fitted curve at half-maximal effect
Method in brief: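 Wild-type HepG2 cells (2,000/well) were settled 5 h at 37 C, 5% CO2, then exposed to compounds in DMSO for 17 h. Caspase-3/7 activity was read by luminescence 30 min after adding Caspase-Glo 3/7 reagent at room temperature.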

[2] = Caspase-3/7 induction in CHO-K1 cells by small molecules, qHTS cell viability counter screen (AID 1346979); also: nearly all actives have a fitted effect of over 35% in size; also: potency is read from the fitted curve at half-maximal effect
Method in brief: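 Viability readout by fluorescence (CellTiter-Fluor) on wild-type CHO-K1 cells exposed for 16hr at 37C and 5% CO2 to compounds delivered in DMSO; reagent incubated 1hr before reading.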

[3] = biological target: Cytochrome P450 2D6 (Homo sapiens) (UniProt P10635); experiment: Cytochrome P450 Family 2 Subfamily D Member 6 (CYP2D6) small molecule antagonists: luciferase reporter qHTS assay (AID 1671196); also: nearly all actives have a fitted effect of over 50% in size; also: potency is read from the fitted curve at half-maximal effect
Sequence of Cytochrome P450 2D6 (Homo sapiens) (P10635 whole entry, looked up): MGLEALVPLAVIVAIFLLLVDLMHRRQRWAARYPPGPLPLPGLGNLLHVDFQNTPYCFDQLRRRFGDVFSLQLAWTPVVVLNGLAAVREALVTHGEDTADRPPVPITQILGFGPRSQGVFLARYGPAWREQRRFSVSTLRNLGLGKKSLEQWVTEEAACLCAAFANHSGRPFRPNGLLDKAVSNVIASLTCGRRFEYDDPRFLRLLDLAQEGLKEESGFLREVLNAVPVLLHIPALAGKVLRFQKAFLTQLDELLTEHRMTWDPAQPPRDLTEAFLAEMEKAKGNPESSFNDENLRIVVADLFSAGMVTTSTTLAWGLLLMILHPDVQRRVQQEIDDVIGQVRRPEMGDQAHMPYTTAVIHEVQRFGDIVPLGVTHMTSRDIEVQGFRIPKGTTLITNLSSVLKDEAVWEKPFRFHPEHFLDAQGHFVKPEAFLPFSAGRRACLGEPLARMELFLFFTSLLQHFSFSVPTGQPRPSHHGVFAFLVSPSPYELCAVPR
Method in brief: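 Room-temperature luminescent CYP2D6 activity assay: compound preincubated 10 min with enzyme–substrate mix, NADPH-initiated reaction 1 h, detection reagent 20 min before reading.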

[4] = Caspase-3/7 induction in CHO-K1 cells by small molecules, qHTS assay (AID 1346980); also: nearly all actives have a fitted effect of over 15% in size; also: potency is read from the fitted curve at half-maximal effect
Method in brief: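 Wild-type cells were seeded at 1,500 per well and settled 5 hr at 37 C, 5% CO2, then exposed to DMSO-dissolved compounds for 17 hr. Caspase-Glo 3/7 reagent was added, and luminescence was read after 30min at room temperature.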

[5] = Caspase-3/7 induction in HepG2 cells by small molecules, qHTS cell viability counter screen (AID 1346981); also: nearly all actives have a fitted effect of over 30% in size; also: potency is read from the fitted curve at half-maximal effect
Method in brief: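 After a 5-hr attachment period at 37 C and 5% CO2, wild-type HepG2 cells received compounds in DMSO. Sixteen hours later CellTiter-Fluor was dispensed and the fluorescent signal quantified after a further hour.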

[6] = biological target: Nuclear receptor subfamily 1 group I member 2 (Homo sapiens) (UniProt O75469); experiment: Human pregnane X receptor (PXR) small molecule agonists, qHTS assay (AID 1346982); also: nearly all actives have a fitted effect of over 35% in size; also: potency is read from the fitted curve at half-maximal effect
Sequence of Nuclear receptor subfamily 1 group I member 2 (Homo sapiens) (O75469 whole entry, looked up): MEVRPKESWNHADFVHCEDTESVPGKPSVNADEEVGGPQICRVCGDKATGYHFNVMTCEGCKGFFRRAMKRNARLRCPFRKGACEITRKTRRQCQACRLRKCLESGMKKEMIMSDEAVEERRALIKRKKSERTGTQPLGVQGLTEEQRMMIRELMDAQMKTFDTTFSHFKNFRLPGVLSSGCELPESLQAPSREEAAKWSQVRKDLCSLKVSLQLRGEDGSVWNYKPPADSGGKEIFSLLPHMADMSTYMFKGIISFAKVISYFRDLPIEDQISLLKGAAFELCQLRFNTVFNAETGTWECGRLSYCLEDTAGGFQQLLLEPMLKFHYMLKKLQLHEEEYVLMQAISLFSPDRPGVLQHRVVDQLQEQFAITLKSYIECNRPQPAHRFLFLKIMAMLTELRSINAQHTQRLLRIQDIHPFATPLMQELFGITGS
Method in brief: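 Tox21 qHTS; PXR-Luc HepG2; compounds pinned from DMSO; 24 hr, 37 C; ONE-Glo luciferase detection, 30 min room temperature.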

[7] = biological target: Nuclear receptor subfamily 1 group I member 2 (Homo sapiens) (UniProt O75469); experiment: CYP3A4 induction through human pregnane X receptor (PXR) by small molecules, qHTS assay (AID 1346984); also: nearly all actives have a fitted effect of over 40% in size; also: potency is read from the fitted curve at half-maximal effect
Method in brief: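 Cells (DPX-2; HepG2 with PXR element plus CYP3A4-promoter luciferase) settled 5hr, then were treated 24hr at 37C. A 3hr, 3uM-final Luciferin-IPA step preceded luminescence measurement with One-Glo.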

[8] = biological target: Nuclear receptor subfamily 1 group I member 2 (Homo sapiens) (UniProt O75469); experiment: Human pregnane X receptor (PXR) activation by small molecules, qHTS assay (AID 1346985); also: nearly all actives have a fitted effect of over 40% in size; also: potency is read from the fitted curve at half-maximal effect
Method in brief: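 DPX-2 cells (HepG2 co-transfected with a PXR response element and a CYP3A4-promoter luciferase construct) were seeded at 2,000 per well, rested 5 hr at 37C, then exposed to DMSO-dissolved compounds for 24 hr. Activation was read as luciferase luminescence.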

[9] = biological target: Nuclear receptor subfamily 1 group I member 2 (Rattus norvegicus) (UniProt Q9R1A7); experiment: Rat pregnane X receptor (rPXR) activation by small molecules, qHTS assay (AID 1346983); settings: rPXR luciferase reporter cells, One-Glo luminescence, 24 h; max activation: active compounds read high; also: nearly all actives have a fitted effect of over 20% in size
Sequence of Nuclear receptor subfamily 1 group I member 2 (Rattus norvegicus) (Q9R1A7 whole entry, looked up): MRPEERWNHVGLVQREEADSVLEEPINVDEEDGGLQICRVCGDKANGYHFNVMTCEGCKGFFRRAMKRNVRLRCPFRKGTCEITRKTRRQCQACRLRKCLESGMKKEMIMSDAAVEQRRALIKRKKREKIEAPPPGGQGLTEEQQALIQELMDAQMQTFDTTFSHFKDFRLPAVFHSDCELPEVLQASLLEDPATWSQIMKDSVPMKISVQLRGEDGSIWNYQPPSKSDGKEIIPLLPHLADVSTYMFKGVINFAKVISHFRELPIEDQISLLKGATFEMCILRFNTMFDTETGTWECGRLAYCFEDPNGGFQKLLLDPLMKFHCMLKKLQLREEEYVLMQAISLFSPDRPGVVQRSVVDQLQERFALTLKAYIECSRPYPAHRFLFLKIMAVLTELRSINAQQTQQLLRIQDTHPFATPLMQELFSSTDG
Method in brief: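 Cell-based rPXR luciferase reporter assay, 2,000 cells per well, rested 5hr at 37 C before compound addition in DMSO, then 24 hr at 37 C. One-Glo reagent was added and luminescence read after 30 min at room temperature.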
% is scaled to controls: 0 for no effect and ±100 for the full control effect.

In the case of `NNc1nc(-c2ccc(N)cc2)cs1`, the Potency [1] is reported as “inactive”, the Potency [2] is reported as 48.6 µM (active) and the Potency [3] is reported as 71 µM (active).
For `Oc1ccc(N=Nc2ccccc2)cc1`, the Potency [2] was 61.9 µM (active), the Potency [4] was “inactive” and the Potency [5] was 55.2 µM (active). The Potency [6] was 34.8 µM (active).
For `C[C@@H](NCCCc1cccc(C(F)(F)F)c1)c1cccc2ccccc12`, the Potency [7] was “inactive” and the Potency [3] was 0.0389 µM (active).
With `O=C1Cc2cc(CCN3CCN(c4nsc5ccccc45)CC3)c(Cl)cc2N1` the Potency [1] was “inactive”, the Potency [4] was “inactive” and the Potency [5] was “inactive”. The Potency [8] was “inactive” and the Potency [3] was “inactive”.
In the case of `C/C=C1/C(=O)C[C@H]2[C@@H]3CCC4=CC(=O)CC[C@]4(C)[C@H]3CC[C@]12C`, the Potency [2] is reported as 60.9 µM (active), the Potency [4] is reported as “inactive” and the Potency [3] is reported as “inactive”.
In the case of `O=C(OCC1CO1)C1CCCCC1C(=O)OCC1CO1` (stereo unspecified), the Potency [1] is reported as “inactive”, the Potency [2] is reported as 68.7 µM (active) and the Potency [4] is reported as “inactive”. For the same compound, the Potency [3] was “inactive”.
With `Nc1nc2ccccc2n1Cc1ccc(F)cc1` the Potency [1] was “inactive”, the Potency [2] was 23.7 µM (active) and the Potency [6] was 26.6 µM (active). The Potency [3] was 0.692 µM (active).
For `CCCCCCCCn1sc(Cl)c(Cl)c1=O`, the Potency [1] was “inactive”, the Potency [2] was 2.73 µM (active) and the Potency [4] was “inactive”. For the same compound, the Potency [6] was 61.1 µM (active) and the Potency [3] was 28.3 µM (active).
With `Cc1oc(-c2ccccc2)nc1CCC(=O)c1ccc(CC2SC(=O)NC2=O)cc1` (stereo unspecified) the Potency [2] was 21.1 µM (active), the Potency [6] was “inactive” and the Potency [3] was “inactive”.
With `CCCCCCCCS(=O)C(C)Cc1ccc2c(c1)OCO2` (stereo unspecified) the Potency [1] was “inactive”, the Potency [5] was 69.9 µM (active) and the Potency [6] was 19.7 µM (active). For the same compound, the Potency [3] was 64.6 µM (active).
With `CCCCN1C(=O)[C@@H]([C@H](O)C2CCCCC2)NC(=O)C12CCN(Cc1ccc(Oc3ccc(C(=O)O)cc3)cc1)CC2` the Potency [2] was 61.1 µM (active), the Potency [4] was “inactive” and the Potency [5] was 30.6 µM (active). The Potency [6] was “inactive” and the Potency [3] was “inactive”.
With `CCCCN(CCCC)c1ccc(C(=O)c2ccccc2C(=O)O)c(O)c1` the Potency [6] was 61.7 µM (active) and the Potency [3] was “inactive”.
For `CC[C@@]1(O)C(=O)OCc2c1cc1n(c2=O)Cc2cc3c(CN(C)C)c(O)ccc3nc2-1`, the Potency [1] was 4.22 µM (active), the Potency [6] was “inactive” and the max activation [9] was -5.54%. The Potency [7] was “inactive” and the Potency [8] was “inactive”.
In the case of `CCN(CCC#N)c1ccc(N=Nc2c(Cl)cc([N+](=O)[O-])cc2Cl)cc1`, the Potency [1] is reported as “inactive”, the Potency [2] is reported as 48.6 µM (active) and the Potency [6] is reported as 12.2 µM (active). The Potency [3] was “inactive”.
With `Cc1cc(=O)oc2cc(N(C)C)ccc12` the Potency [1] was “inactive”, the Potency [4] was “inactive” and the Potency [6] was 48.6 µM (active).
In the case of `c1cc(C(c2ccc(OCC3CO3)cc2)c2ccc(OCC3CO3)cc2)ccc1OCC1CO1` (stereo unspecified), the Potency [2] is reported as 61.1 µM (active), the Potency [6] is reported as 27.3 µM (active) and the Potency [3] is reported as “inactive”.
For `Cn1cc(C(=O)[C@@H]2CCc3nc[nH]c3C2)c2ccccc21`, the Potency [1] was “inactive”, the Potency [2] was “inactive” and the Potency [5] was “inactive”. For the same compound, the Potency [6] was “inactive”, the max activation [9] was -0.66% and the Potency [7] was “inactive”. For the same compound, the Potency [8] was “inactive” and the Potency [3] was 17.4 µM (active).
In the case of `CCOc1nc2cccc(C(=O)OC(C)OC(=O)OC3CCCCC3)c2n1Cc1ccc(-c2ccccc2-c2nn[nH]n2)cc1` (stereo unspecified), the Potency [2] is reported as 34.3 µM (active), the Potency [4] is reported as 43.2 µM (active) and the Potency [6] is reported as 24.3 µM (active).
With `CCC(CN)=C(c1ccccc1)c1ccccc1` the Potency [1] was “inactive”, the Potency [5] was “inactive” and the Potency [3] was 4.36 µM (active).
With `CC(C)(C)CC(C)(C)c1ccc(OCCOCC[N+](C)(C)Cc2ccccc2)cc1` the Potency [2] was 61.1 µM (active), the Potency [4] was “inactive” and the Potency [5] was 61.1 µM (active).
For `CSc1ccc2c(c1)C(N1CCN(C)CC1)Cc1ccccc1S2` (stereo unspecified), the Potency [2] was 29.8 µM (active), the Potency [4] was “inactive” and the Potency [6] was “inactive”. The Potency [7] was 25.1 µM (active) and the Potency [3] was 1.74 µM (active).
In the case of `S=c1[nH]c2ccccc2s1`, the Potency [1] is reported as “inactive”, the Potency [2] is reported as 64.8 µM (active) and the Potency [6] is reported as 30.6 µM (active). The Potency [3] was 39.9 µM (active).
With `CC(C)c1ccc2c(c1)CC[C@H]1[C@](C)(CN)CCC[C@]21C` the Potency [6] was 19.3 µM (active) and the Potency [3] was 1.26 µM (active).
In the case of `Nc1c2ccccc2nc2ccccc12`, the Potency [1] is reported as 21.4 µM (active) and 11.9 µM (active), the Potency [4] is reported as 12 µM (active) and the Potency [5] is reported as “inactive”. The Potency [3] was 700 nM (active) and 11 µM (active).
For `O=CC=C(c1ccccc1)c1ccccc1`, the Potency [1] was “inactive”, the Potency [2] was 54.9 µM (active) and the Potency [6] was 69.1 µM (active).
For `Nc1ccc2c3c(cccc13)-c1ccccc1-2`, the Potency [6] was 27.6 µM (active) and the Potency [3] was “inactive”.
For `N/C(=N\N=C\c1ccc(Cl)cc1)N/N=C/c1ccc(Cl)cc1`, the Potency [1] was “inactive”, the Potency [4] was “inactive” and the Potency [6] was 11.9 µM (active). For the same compound, the Potency [7] was “inactive” and the Potency [8] was “inactive”.
With `C[C@@H]1C[C@H]2[C@@H]3CCC4=CC(=O)C=C[C@]4(C)[C@@]3(Cl)[C@@H](O)C[C@]2(C)[C@@]1(OC(=O)c1ccco1)C(=O)CCl` the Potency [2] was 23.7 µM (active), the Potency [6] was 26.6 µM (active) and the Potency [7] was “inactive”. For the same compound, the Potency [8] was 4.47 µM (active) and the Potency [3] was 3.89 µM (active).
For `Cc1ccc(-n2nc(C(C)(C)C)cc2NC(=O)Nc2ccc(OCCN3CCOCC3)c3ccccc23)cc1`, the Potency [4] was “inactive”, the Potency [5] was “inactive” and the Potency [6] was 23.7 µM (active). The Potency [3] was 15.5 µM (active).
With `Cc1[nH]cnc1C[C@H]1CCc2c(C)c3ccccc3n2C1=O` the Potency [2] was 47.4 µM (active), the Potency [4] was “inactive” and the Potency [6] was 59.6 µM (active). For the same compound, the Potency [3] was 4.37 µM (active).
For `OCCN(CCO)c1nc(N2CCCCC2)c2nc(N(CCO)CCO)nc(N3CCCCC3)c2n1`, the Potency [1] was “inactive” and the Potency [3] was 9.77 µM (active).
With `C/C(=C(/OCCOc1ccc(Cl)cc1)c1ccc(Cl)cc1Cl)n1ccnc1` the Potency [1] was “inactive”, the Potency [4] was “inactive” and the Potency [5] was “inactive”. The Potency [6] was 10.6 µM (active) and the Potency [3] was 1.55 µM (active).
